These results are taken from PubChem BioAssay (Tox21).

Results filed as inconclusive are left out. Unmarked numbers belong to inactive results. Activity calls are given as the source filed them. Calls come from the whole dose curve; as a rule, active = well fitted activation curve with a large enough effect in the signal ratio in the repeat runs (not every such curve was filed as active); inconclusive = weak or mixed curves; inactive = flat fitted curve, though single readings scatter; the % refers to the signal ratio.
% is set by controls: 0 for no effect and ±100 for the full control effect.

The test in a line: qHTS assay to identify small molecule agonists of the TGF-beta/Smad signaling pathway (AID 1346859). Conditions: SBE-bla HEK293T, TGF-beta/Smad beta-lactamase reporter, 5 h; series mostly up to 76.8 µM; activation: at the top concentration. The source says:
U.S. Tox21 Program National Center for Advancing Translational Sciences [NCATS] NIH Chemical Genomics Center [NCGC] U.S. Environmental Protection Agency [EPA] National Institutes of Environmental Health Sciences [NIEHS] National Toxicology Program [NTP] U.S. Food and Drug Administration [FDA] Tox21 Assay Overview: Transforming growth factor beta (TGF-beta) superfamily consists of a large number of structurally related dimeric proteins that act as hormones or local mediators in regulating a wide range of biological functions. This superfamily includes TGF-betas themselves, the bone morphogenetic proteins (BMPs) and the activins. These ligands induce oligomerization of serine/threonine receptor kinases and phosphorylate the cytoplasmic signaling molecules of Smad protein family. CellSensor SBE-bla HEK 293T cell line (Life Technologies, Carlsbad, CA), responsive to TGF-beta was used to screen Tox21 10K compound library for identification of agonists/antagonists of the Smad signaling pathway. This cell line contains a beta-lactamase reporter gene under control of the Smad binding element (SBE) stably integrated into HEK 293T cells.
Tox21 Assay Protocol Summary: SBE-bla HEK 293T cells were dispensed at 4,000/well in 6 uL of assay medium into black wall/clear-bottom 1536-well plates using a Multidrop Combi (ThermoFisher Scientific, Waltham, MA) dispenser. After the assay plates were incubated at 37 C and 5% CO2 for an overnight, 23 nL of compounds dissolved in DMSO, positive controls or DMSO only was transferred to the assay plate by a Pintool station (Kalypsys, San Diego, CA). The assay plates were incubated at 37 C and 5% CO2 for 5 hr. One uL of LiveBLAzer B/G FRET substrate (Life Technologies) was added using a Flying Reagent Dispenser (Aurora Discovery, San Diego, CA) and the plates were incubated at room temperature for 2 hr. Fluorescence intensity (405 nm excitation, 460 nm and 530 nm emissions) was measured using an Envision plate reader (PerkinElmer, Shelton, CT).
Take `O=S(=O)(Oc1ccc(Cl)cc1)c1ccc(Cl)cc1`: the call was inactive.
On the same count and under the same terms, the value for `COP(=O)(OC)OC` was “inactive”.
As for `CCc1cccc(CC)c1N(COC)C(=O)CCl`, the “activation” value was -7.54%.
Turning to `Nc1c(Cl)cc([N+](=O)[O-])cc1Cl`, the compound was called inactive.
The same measure, in the same setting: the value for `Brc1ccc(Oc2cc(Br)c(Br)cc2Br)c(Br)c1` was “inactive”; that for `CNC(=O)Oc1cccc2c1OC(C)(C)O2` was “inactive”.
Still for that read-out and setting: the value for `CCN(CC)C(=O)SCc1ccc(Cl)cc1` was “inactive”; that for `CC(C)=CC1C(C(=O)OCc2coc(Cc3ccccc3)c2)C1(C)C` (stereo not given) was “inactive”; that for `Clc1nc(Cl)nc(Cl)n1` was “inactive”.
As to `CCN(CC)N=O`, the compound was classed as inactive.
Still for that read-out and setting: then `O=C(NC(=O)c1c(F)cccc1F)Nc1ccc(Cl)cc1`, with “inactive”; and `N[C@@H](Cc1ccc(N(CCCl)CCCl)cc1)C(=O)O`, with “inactive”; and `C=CC(=O)OCCO`, with “inactive”.
The same measure, in the same setting: then `Oc1c(Cl)c(Cl)c(Cl)c(Cl)c1Cl`, with “inactive”.
Still for that read-out and setting: then `OCC(O)CO`, with “inactive”; and `COP(=S)(OC)Oc1cc(Cl)c(Cl)cc1Cl`, with “inactive”; and `Nc1ccc(-c2ccccc2)cc1`, with “inactive”.
As to `Nc1ccc(-c2ccc(N)c(N)c2)cc1N`, the outcome was inactive.
The same measure, in the same setting: then `Nc1ccncc1`, with “inactive”; and `CCC(C)c1cc([N+](=O)[O-])cc([N+](=O)[O-])c1O` (stereo not given), with “inactive”.
`CCCCCCCCOC(=O)c1ccccc1C(=O)OCCCCCCCC`: the compound was called inactive.
In the case of `ClC1C(Cl)C(Cl)C(Cl)C(Cl)C1Cl` (stereo not given), the call was inactive.
The same measure, in the same setting: then `NCc1cccnc1`, with “inactive”.
On to `Cc1c(COC(=O)[C@@H]2[C@H](/C=C(\Cl)C(F)(F)F)C2(C)C)cccc1-c1ccccc1`, for which the “activation” value is -4.14%.
On the same count and under the same terms, the value for `CC(C)(C)c1ccccc1O` was 1.2%.
Turning to `O=C(CCl)c1ccccc1`, the outcome was inactive.
Still for that read-out and setting: the value for `CCCCCCCCC(=O)NCc1ccc(O)c(OC)c1` was “inactive”.
Same read-out and setting: then `CCC(C)(C)c1ccc(O)cc1`, with “inactive”; and `O=Cc1ccco1`, with “inactive”; and `CCCCCCCCCCCOC(=O)c1ccccc1C(=O)OCCCCCCCCCCC`, with “inactive”.
Same read-out and setting: then `O=[N+]([O-])c1cccc2ccccc12`, with “inactive”.
In the case of `C=CCc1ccc2c(c1)OCO2`, the call was inactive.
`C=C(C)[C@H]1Cc2c(ccc3c2O[C@@H]2COc4cc(OC)c(OC)cc4[C@@H]2C3=O)O1`: the outcome was inactive.
Still for that read-out and setting: the value for `O=[N+]([O-])c1ccc(O)c([N+](=O)[O-])c1` was “inactive”; that for `c1ccc(N=Nc2ccccc2)cc1` was “inactive”.
Same read-out and setting: the value for `NNC(=S)NN` was “inactive”.
As for `Oc1cc(Cl)ccc1Oc1ccc(Cl)cc1Cl`, the “activation” value was 1% [at 35.3 µM].
As to `Cc1ccc(N)c(N)c1`, the call was inactive.
In the case of `CCCCNC(=O)n1c(NC(=O)OC)nc2ccccc21`, the “activation” value is -0.257%.
For the compound `CCCCC(CC)COC(=O)c1ccc(C(=O)OCC(CC)CCCC)c(C(=O)OCC(CC)CCCC)c1` (stereo not given), the compound was classed as inactive.
